# TGFb inhibitor: blocks TGF-b signaling; Potency, µM (top dose mostly 46.1 µM), for inactives: top-dose activity, negative = inhibition, most hits filed as inhibitors; AID 588855; hit rate 1.2% among 410,000; HepG2 CAGA-GFP TGF-b/SMAD3 reporter, GFP fluorescence, 18 h; TGF-beta stimulated, 500 pg/mL final; note: potency is the fitted concentration of half-maximal effect; % is set by controls: 0 for no effect and ±100 for the full control effect; nearly all actives have a fitted effect of over 65% in size
#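 First, reporter cells (HEPG2 CAGA-GFP) rested 2 h at 37 degrees C. Next, compounds were pinned in and TGF-beta added to 500 pg/mL final. After 18 h, GFP was imaged per cell and summed per well.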
# HT1080 IDH1KD tx: HT-1080 IDH1 knockdown cell toxicity (counter line); HT-1080 IDH1 knockdown viability, ATP luminescence, 48 h; Potency, µM (series often up to 46.1 µM), for the others: top-dose activity, negative = toxicity, hits mostly cytotoxic; hit rate 2% among 360,000;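 note: potency is the fitted concentration of half-maximal effect; 0% = DMSO wells and -100% = cell-free medium wells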
#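 Using the IDH1-knockdown HT-1080 line run in the same batch and compound series as the NT line, viability after 48 h at 37 °C was determined by CellTiter-Glo luminescence and expressed as % activity.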
# Giardia kill: Giardia lamblia killing; Giardia lamblia trophozoite viability; activity change, % at 7.66 µM, hits read low; hit rate 0.15% among 340,000; AID 540267; in the data active = activity change below about -80%; inconclusive = between about -30% and that limit;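 note: parasites exposed to compound for two days anaerobically before the ATP read; % is set by controls: 0 for no effect and ±100 for the full control effect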
#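 Luminescent ATP signal served as the viability read-out, measured 15-30 min after adding ATP detection reagent to trophozoites that had been incubated with compounds for 48 hrs at 37 deg C anaerobically at 100 cells/well.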
# IL1B secr inh: inhibitors of inflammasome signaling (IL-1 beta secretion) | THP-1 LPS/ATP IL-1B secretion, AlphaLISA, 16 h; stronger effect = lower value | activity change, % at 57.5 µM | hit rate 4.7% among 360,000 | AID 743279; in the data active = activity change below about -50%; inconclusive = mostly about -30% to -49%; note: % is set by controls: 0 for no effect and ±100 for the full control effect
#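 Secreted IL-1B measured by AlphaLISA bead assay after 16 h compound exposure of THP-1 cells; compounds (final up to 57.5 uM) added 1 h before LPS (250 ng/mL) and ATP (1.25 mM) stimulation; lower signal means less secretion.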
# HepG2 tox: kills HepG2 cells in TGF-b inhibitor counter-screen; HepG2 CAGA-GFP viability, ATP luminescence, 18 h; Potency, µM (series often up to 46.1 µM), for the others: at the highest dose activity change, negative = cytotoxicity, actives largely listed as cytotoxic; hit rate 0.76% among 410,000; AID 588856; note: potency is the fitted concentration of half-maximal effect
#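 CellTiter-Glo luminescence gave cytotoxicity after 18 hours at 37 degrees C. The cells were HepG2 CAGA-GFP in 1% FBS DMEM, stimulated with 500 pg/mL TGF-beta after compound addition. %Activity was normalised to no-cell wells (complete cell-killing) and DMSO (no toxicity), and curves were fitted and classified.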
# HT1080NT lethal: kills 2HG-producing HT-1080-NT fibrosarcoma cells; HT-1080-NT fibrosarcoma viability, CellTiter-Glo ATP luminescence, 48 h; Potency, µM (series often up to 46.1 µM), inactives show top-dose activity, negative = less viability, actives largely listed as cytotoxic; hit rate 1.6% among 360,000; AID 686970;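 note: NT is the 2HG producing partner of a matched IDH1 knockdown line; potency is the fitted concentration of half-maximal effect; 0% = DMSO-treated cells and -100% = media-only wells without cells; nearly all actives have a fitted effect of over 55% in size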
#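 HT-1080-NT fibrosarcoma cells (2HG-overproducing), 750 cells/well in RPMI with 5% FBS, dosed after 2 h and incubated 48 h at 37C. CellTiter-Glo luminescence normalized to DMSO and no-cell wells; concentration-response curves fitted and classed.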
# * marks the source's active call; other numbers are inactive results; ? = inconclusive; . = no result given; [ ] = dose if it differs, or a comment. Rows were chosen to be rich in hits. Some 6.5% of all compounds tested hit in one or more screens of this group. Unless noted, calls come from the whole dose curve; as a rule, active = well fitted curve in the direction sought with a large enough effect; inconclusive = small, poorly fitted or top-dose-only effect, or another doubt; inactive = no such curve, though single readings can be large; an effect the other way counts as inactive or inconclusive.
SMILES,TGFb inhibitor,HT1080 IDH1KD tx,Giardia kill,IL1B secr inh,HepG2 tox,HT1080NT lethal
O=C1Nc2ccccc2N(C(=O)c2ccc(-c3ccccc3)cc2)C1c1nc2ccccc2[nH]1 (stereo not given),.,16µM*,.,21,.,?
CCOc1ccc(-c2c[n+]3c(n2-c2ccccc2)CCCCC3)cc1,?,18µM*,-3,?,-42%,?
O=C(/C=C/c1ccco1)Nc1ccc2c(c1)OCCO2,2%,9%,-28,-70*,-3%,10%
COc1ccc(CNCC(=O)Nc2sccc2C#N)cc1,14%,18%,10,9,-6%,-10%
C#CC[N+](CC)(CC)CC#Cc1ccccc1,4%,-3%,-6,23,-14%,1%
N#Cc1cccc(C=C(C(=O)c2ccccc2)c2ccccc2)c1,.,?,.,.,.,26µM*
COc1cc(C(=O)NCC2CCCO2)ccc1OCc1ccc(Cl)cc1Cl (stereo not given),1%,-10%,-5,-86*,-14%,-17%
CCOc1ccc(CN2CCC(C(=O)Nc3cccc(-c4ccn[nH]4)c3)CC2)cc1Cl,?,?,-4,-76*,-72%,18µM*
Fc1ccc(-c2ccc(/C=N\n3cnnc3)o2)cc1Cl,1%,?,-2,-14,-9%,-26%
CN(C(=O)CC1C(=O)NCCN1Cc1ccc(F)cc1)C1CCOCC1 (stereo not given),1%,4%,-2,-4,-2%,-6%
OCCN=c1cc(-c2ccccc2)oc2ccc(Cl)cc12,?,-26%,7,-70*,-29%,-30%
C[C@@]12CCC=C[C@H]1[C@H](c1ccc3ccccc3c1Br)N(Cc1ccccc1)C2=O,?,?,-4,-55*,-35%,?
COc1ccc(N2CCN(C(=O)CSc3nnc4c(C)cc5c(C)cc(C)cc5n34)CC2)cc1,-2%,0%,-9,?,-18%,7%
CC(OC(=O)c1ccc(C(C)(C)C)cc1)C(=O)NC1CCCCC1C (stereo not given),-6%,-1%,31,0,-21%,0%
CS(=O)(=O)c1ccc(CNC(=O)C2(C(F)(F)F)CC(CCCO)CCCO2)cc1 (stereo not given),4%,5.8µM*,6,-4,-41%,1.6µM*
CC1CCC2C(=O)N(c3ccc(C(=O)Oc4cccc5cccnc45)cc3)C(=O)C2C1 (stereo not given),0%,?,-1,-86*,-40%,?
COc1cc(-c2coc3c(C(=O)NC4CCCCC4)cccc23)ccc1O,-5%,21µM*,.,?,-33%,16µM*
Cc1cccc(Nc2nnc(-c3ccc(N4CCOCC4)c([N+](=O)[O-])c3)c3ccccc23)c1,-16%,-12%,-15,-62*,-2%,-21%
Cc1cc(C(=O)N2CCCC(N3CCN(c4cccc(C(F)(F)F)c4)CC3)C2)c(C)o1 (stereo not given),?,-14%,-4,?,-24%,-27%
CCN(CCCNC(=O)CN1N=C(c2ccccc2)CCC1=O)c1cccc(C)c1,-5%,.,.,.,0%,.
COc1ccc([N+](=O)[O-])cc1NC(=O)CCSCCc1ccccn1,10%,-4%,2,48,-9%,-3%
Cc1cc(/N=C/C=C2\N(C)c3ccccc3C2(C)C)n(CCC#N)n1,-19%,3%[9.24 µM],5,-90*,-22%,?
CCn1c(SCC(=O)Nc2ccccc2)nc2nc3c(cc2c1=O)COC(C)(C)C3,-13%,-1%,19,-1,-13%,2%
O=C(COc1ccc2ccccc2c1Br)Nc1ncn[nH]1,5%,-4%,?,-28,-3%,6%
CN1C(=S)SC(N(O)C(=O)Nc2ccc(Cl)c(Cl)c2)C1(C)C (stereo not given),?,?,6,-14,-38%,-29%
SMILES,TGFb inhibitor,HT1080 IDH1KD tx,Giardia kill,IL1B secr inh,HepG2 tox,HT1080NT lethal
COc1cc(NC(=O)CC(c2ccc(C)cc2)N2Cc3ccccc3C2=O)cc(OC)c1 (stereo not given),?,.,.,.,-21%,.
Cc1cc(C)c(-n2c(SCCS(=O)(=O)c3ccc(F)cc3)n[nH]c2=O)c(C)c1,-12%,18µM*,-13,-97*,-10%,?
COc1ccccc1NC(=O)CSc1cn(CC(=O)N2CCCC2)c2ccccc12,-19%,.,.,.,-18%,.
CCOc1ccc(-c2nnc(SCC(=O)NCc3ccccc3)o2)cc1,-3%,.,.,.,-12%,.
Cc1ccc2cc(F)c(F)c(F)c2n1,3%,8%,.,30,0%,?
COCCn1c(SCC(=O)N2CCOCC2)nnc1-c1ccncc1,1%,5%,0,9,14%,7%
CCOC(=O)COc1ccc2nsnc2c1,9%,4%,5,9,3%,13%
CCCc1cc(C(=O)O)c2ccccc2n1,17%,4%,-3,-5,-1%,1%
C=C(CCC(=O)c1ccccc1)C(=O)c1ccccc1,-33%,?,7,-83*,10µM*,26µM*
COc1ccc(C(C(=O)NC2CCCCC2)N(C(=O)CCl)c2ccc(C)cc2)cc1 (stereo not given),?,1.2µM*,12,-106*,-39%,0.82µM*
Cc1cc(=O)[nH]c(N/N=C/c2c(F)c(F)c(F)c(F)c2F)n1,5%,10%,1,-92*,3%,2%
Cc1ccc2c(c1)C(O)(CC(=O)/C=C/C=C/c1ccccc1)C(=O)N2 (stereo not given),11%,-6%,16,-56*,-33%,-8%
O=C(O)C1OC2OC3(CCCCC3)OC2C2OC3(CCCCC3)OC12 (stereo not given),15%,22%,3,14,-84%,21%
COC(=O)c1ccccc1NC(=O)CCn1nc(C)c2c(C)n(-c3ccccc3)nc2c1=O,-29%,.,.,.,-33%,.
COc1ccc(C(=O)C2CCCN(Cc3ccc4nonc4c3)C2)c(OC)c1 (stereo not given),?,-26%,8,-69*,6%,-15%
S=c1[nH]c2ccccc2n1CCc1ccncc1,?,1%,11,-61*,-50%,3%
CC1CC(C)CN(CCCNC(=O)CN2C(=O)CSc3ccc(S(=O)(=O)N4CCCCC4)cc32)C1 (stereo not given),12%,1%,-2,-60*,-10%,-3%
CC(=O)N1CCN(C(=O)c2cccc(S(=O)(=O)N3CCN(c4ccc(F)cc4)CC3)c2)CC1,8%,-4%,-19,8,14%,0%
Clc1ccc(Cl)c(OCCCCN2CCNCC2)c1,?,?,-9,-74*,-47%,?
CCOc1ccc(NC(=O)N2CCC(n3nnc4cc(C)ccc43)CC2)cc1,-8%,0%,-5,-15,-1%,6%
